Measurements as given in PubChem BioAssay AID463173 (ICCB-Longwood Screening Facility, Harvard Medical School, 2010).
The whole screen tested about 52,000 compounds, of which about 4,300 (8.3%) were called active. What follows is part of a selection rich in actives, with near analogues and random picks from the rest. Values without a mark were called inactive. Cut-off read from the data, not from the text of the source: active = survival mostly below about 52% (no sharp cut-off); inactive = mostly above about 56%.

system: DeltatarO mutant; assay: growth inhibition of S. aureus wild type versus tarO mutant, primary screen, teichoic acid synthesis inhibitors, RN4220, OD600 (AID 463173); settings: OD600, 18 h, hits give low values, screened at 18.75 µg/mL (by protocol)

SMILES | survival
CCOC(=O)c1c(NC(=O)c2cc3nc(-c4ccc(Br)cc4)cc(C(F)(F)F)n3n2)sc(C(C)=O)c1C | 83%
Cc1ccc(OCC(=O)OCc2cc(=O)n3nc(-c4cccs4)sc3n2)cc1C | 102%
OC(CC#CCN1CCOCC1)(c1ccccc1)c1ccccc1 | 83%
NC(=O)c1c(NC(=O)CS(=O)(=O)c2ccc(Cl)cc2)sc2c1CCCCC2 | 82%
COc1ccccc1C(=O)NCC(c1ccc(N(C)C)cc1)N1CCc2ccccc21 (stereo unspecified) | 46% (active)
O=C(CSc1nc(-c2ccco2)cc(C(F)(F)F)n1)N1CCCC1 | 79%
O=C(NCc1ccccc1)c1ccc2c(c1)N(Cc1ccccc1F)C(=O)c1ccccc1S2=O (stereo unspecified) | 92%
COc1ccccc1N1CCN(CC(O)COc2cc(C)cc(C)c2)CC1 (stereo unspecified) | 71%
O=c1c2oc3ccccc3c2n(Cc2ccc(Cl)cc2)c(=O)n1Cc1ccc2c(c1)OCO2 | 66%
COc1cc(C2CC(=O)c3c([nH]c(C(=O)OCc4ccc(C)cc4)c3C)C2)cc(OC)c1OC (stereo unspecified) | 83%
CCCn1c(=O)c2sccc2n2c(CCCC(=O)Nc3ccc(Oc4ccc(Cl)cc4)cc3)nnc12 | 98%
CC(C)NC(=O)Cn1c(SCC(=O)N2CCc3ccccc32)nc2ccccc21 | 97%
CCc1ccc(Cn2c(CNS(=O)(=O)c3ccc4c(c3)CCCC4)nc3cccnc32)cc1 | 102%
CCCc1cc(=O)[nH]c(Nc2cc(Cl)cc(Cl)c2)n1 | 6% (active)
CCc1nn(CC(=O)NCCC(C)C)c(=O)c2cc3occc3n12 | 125%
CCCSc1ncc(Cl)c(C(=O)Nc2ccc(S(=O)(=O)N(C)c3ccccc3)cc2)n1 | 54%
Cc1ccc(Cl)cc1-n1c(=O)cc(N2CCN(c3ccc(F)cc3)CC2)[nH]c1=O | 70%
COc1ccc(CNC(=O)Cc2c(C(=O)O)c(C)cn2C)cc1 | 94%
CCOC(=O)c1cnc2ccc(OC(F)(F)F)cc2c1Nc1ccccc1C(=O)O | 37% (active)
CCCCc1c(C)nc2c(-c3ccc(OC)cc3)c(C)[nH]n2c1=O | 7% (active)
COc1cccc(NC(=O)c2oc3ccccc3c2NC(=O)C2CCCCC2)c1 | 66%
Cc1ccc(C)c(CN2C(=O)c3ccccc3S(=O)(=O)c3ccc(C(=O)N4CCN(Cc5ccccc5)CC4)cc32)c1 | 59%
CCOC(=O)c1cnc2ccc(OCC)cc2c1Nc1cc(Cl)c(OC)cc1OC | 51% (active)

SMILES | survival
CC1CCCN(S(=O)(=O)c2ccc3c(c2)CCN3C(=O)CCC(=O)O)C1 (stereo unspecified) | 96%
Cc1cccc(C)c1Nc1c(-c2ccccc2F)nc2cccc(C)n12 | 6% (active)
CCOC(=O)c1ccccc1NC(=O)N(C(C)C)C1CCN(C(C)=O)CC1 | 73%
O=C(CSc1nnc(-c2cccs2)o1)Oc1ccccc1Cl | 81%
CCc1ccc(NC(=O)c2ccc(NS(=O)(=O)c3c(C)noc3C)cc2)cc1 | 48%
CCN1CCN(C(=O)c2ccc3c(c2)N(Cc2ccccc2F)C(=O)c2ccccc2S3=O)CC1 (stereo unspecified) | 105%
CSc1ccccc1-c1nnc(NC(=O)c2ccc3c(c2)OCCO3)o1 | 119%
COc1cccc(NC(=O)Cn2c(=O)n(-c3cccc(OC)c3)c(=O)c3c4c(sc32)CCCC4)c1 | 107%
Cc1cccc(CS(=O)(=O)c2ncc(Cl)c(C(=O)NCc3ccccc3)n2)c1 | -1% (active)
COc1ccc(OC)c(NC(=O)c2cc(S(=O)(=O)NCCc3ccc(Cl)cc3)ccc2F)c1 | 70%
CC(C)CNC(=O)C1CCN(S(=O)(=O)c2ccc(-n3cnnn3)cc2)CC1 | 86%
Cc1ccc(-c2nc(S(=O)(=O)c3ccc(C)cc3)c(N3CCCCC3)o2)cc1 | 0% (active)
Cc1ccc(C)c(Cn2c(C(C)NC(=O)c3ccccc3)nc3ccccc32)c1 (stereo unspecified) | 88%
Cc1ccc(NC(=O)Cn2cc(S(=O)(=O)c3ccccc3)c(=O)c3cc4c(cc32)OCO4)cc1 | 97%
CCCOC(=O)C1=C(C)OC23OC(N)=C(C#N)C12C(=O)c1ccccc13 (stereo unspecified) | 80%
CCc1ccc(CNC(=O)c2nn(-c3ccc(OC)c(Cl)c3)c(=O)c3c2c2ccccc2n3C)cc1 | 104%
CC(C)(C)C1CCc2onc(C(=O)Nc3sc4c(c3C(N)=O)CCCC4)c2C1 (stereo unspecified) | 45% (active)
COc1cc(-c2nnc(SCC(=O)N3CCCc4ccccc43)o2)cc(OC)c1OC | 66%
COc1cccc(-c2nc(S(=O)(=O)c3ccc(C)cc3)c(N3CCCCC3)o2)c1 | 47%
Cc1cccc(N2CCN(Cc3nnc(-c4cccc(Br)c4)o3)CC2)c1C | 72%
Cc1cc(-c2ccc(S(=O)(=O)NCc3ccccc3Cl)s2)on1 | 128%
Cc1c(NC(=O)c2ccc(Br)o2)cccc1-c1nc2ccccc2o1 | 60%
Cc1cccc(Nc2cc(C)nc3nc(-c4ccccc4)nn23)c1 | 95%

SMILES | survival
COc1ccc(NC(=O)c2oc3c(c2C)-c2nn(Cc4c(F)cccc4Cl)cc2CC3)c(OC)c1 | 72%
COc1ccc(C)cc1S(=O)(=O)NCC(c1cccs1)S(=O)(=O)c1ccc(C)cc1 (stereo unspecified) | 69%
CC(Oc1ccc(F)cc1)C(=O)Nc1nc(-c2ccc(F)cc2)ns1 (stereo unspecified) | -2% (active)
CCOC(=O)c1c(C)oc2ccc(N(C(=O)c3ccncc3)S(=O)(=O)c3ccc(CC)cc3)cc12 | 60%
O=C(CCCn1c(=O)c2cccn2c2ccccc21)Nc1cccc(Cl)c1 | 41% (active)
CCOc1ccc(C(=O)Nc2ccc(NC(=O)c3ccccc3)cc2)cc1Br | 85%
Cn1c(=O)c2c(ncn2CC(=O)Nc2cccc(C(F)(F)F)c2)n(C)c1=O | 71%
O=C(Nc1ccc2nc(SCCOc3ccccc3Cl)sc2c1)c1ccc2c(c1)OCO2 | 68%
Cc1nn(CCC(=O)Nc2cc(F)ccc2F)c(=O)c2nn(-c3ccccc3)c(C)c12 | 99%
Cc1cccc(NC(=O)Cn2nc(C)c3nn(-c4ccc(Cl)cc4)c(C)c3c2=O)c1C | 94%
COc1ccc(-n2c(=O)c3c4c(sc3n(CC(=O)N3CCCCC3C)c2=O)CCC4)c(OC)c1 (stereo unspecified) | 87%
Cc1cc2ccccc2n1-c1ccc(C(=O)N2CCC(C(=O)NCc3ccc(F)cc3)CC2)s1 | 6% (active)
CCOC(=O)c1ccccc1NC(=O)CSc1cc(C)[nH]c(=O)n1 | 88%
c1ccc(-c2cnnn2-c2ccccc2)cc1 | 87%
CCCCOc1ccc(C(=O)N2CC(=O)Nc3ccc(Br)cc3C2c2ccc(F)cc2)cc1 (stereo unspecified) | 39% (active)
Cc1cc(C)cc(N(C)S(=O)(=O)c2nnc(NC(=O)COc3ccc(Cl)cc3)s2)c1 | 80%
CCC1CCCCN1C(=O)CSc1nnc(-c2ccc(OC)c(OC)c2)o1 (stereo unspecified) | 71%
CCOc1cccc(C(=O)Nc2ccc3oc(-c4ccncc4)nc3c2)c1 | 70%
CC(C)c1ccc2oc(-c3cc(NC(=O)c4cccs4)ccc3Cl)nc2c1 | 16% (active)
CCOC(=O)c1ccccc1NS(=O)(=O)c1ccc(N2CCCCS2(=O)=O)cc1 | 90%
CC1CCCN(CNC(=O)c2ccccc2)C1 (stereo unspecified) | 92%
Cc1noc(/C=C/N(C)C)c1S(=O)(=O)N1CCCC(C(=O)Nc2cccc(F)c2)C1 (stereo unspecified) | 90%
CCCN1C(C(=O)c2ccccc2)=C(OC(=O)c2ccc(C)cc2)c2ccccc2S1(=O)=O | 52%

SMILES | survival
CCOC(=O)c1ccc(NC(=O)C(CC)Sc2nc3ccncc3[nH]2)cc1 (stereo unspecified) | 128%
COc1cccc(NC(=O)CSc2nc3ccccc3nc2N2CCOCC2)c1 | 54%
COc1ccc(-c2nc(CSCC(=O)N3CCN(c4ccccc4F)CC3)c(C)o2)cc1 | 35% (active)
CC1=C(C(=O)Nc2cccnc2)C(c2ccccc2Cl)n2nc(-c3ccccc3)nc2N1 (stereo unspecified) | 74%
CCOc1ccc(NC(=O)Cn2c(=O)n(-c3ccccc3)c(=O)c3ccc(C(=O)NCc4ccc5c(c4)OCO5)cc32)cc1 | 107%
Cc1ccc(CNC(=O)c2cccc(Nc3nc4ccccc4n4nnnc34)c2)cc1 | 45%
CCOC(=O)c1scc(-c2ccc(C)cc2)c1S(=O)(=O)N1CCN(c2ccccc2)CC1 | 73%
CCc1nc2nc(C)cc(Nc3cccc(C)c3C)n2n1 | 82%
COc1cccc(CNCc2cccn2-c2nnc(N3CCN(c4ccccc4)CC3)s2)c1 | 79%
COc1ccc(OC)c(NC(=O)CN2C(=O)CCc3cc(S(=O)(=O)N4CCCCC4)ccc32)c1 | 32% (active)
COC(=O)c1ccc(C(=O)Nc2ccc(-c3nc4cc(NC(=O)c5ccc(C(=O)OC)cc5)ccc4o3)cc2)cc1 | 60%
Fc1ccc(NCc2nc3ccccc3n2CCOc2ccccc2Cl)cc1 | 91%
CCOCCCn1c(SCC(=O)NCCCOC)nc2c(sc3ccccc32)c1=O | 126%
COc1ccc(-n2c3c(cc(-c4nc(-c5ccc(Cl)cc5)cs4)c2=O)C(=O)CC(C)(C)C3)cc1 | 140%
CCOC(=O)c1cc(-c2ccccc2)n(-c2cccc(C(=O)Nc3cccc(SC)c3)c2)c1C | 32% (active)
CC(C)(C)C1CCc2nc(NC(=O)COc3ccc(F)cc3)sc2C1 (stereo unspecified) | 115%
CC(C)C12CN3CC(C(C)C)(CN(C1)C3c1ccc(OCc3ccccc3)cc1)C2=O (stereo unspecified) | 85%
Clc1nc(Cl)nc(OCCCOc2nc(Cl)nc(Cl)n2)n1 | 94%
COc1ccc(NC(=O)Cn2c(=O)c3cccn3c3ccccc32)cc1Cl | 42% (active)
CCc1ccc(CNCc2c(C(=O)O)n(Cc3cccc(F)c3)c3cc(OC)ccc23)cc1 | 79%
Cc1ccc(C)c(OCCn2cc(C(=O)c3ccco3)c3ccccc32)c1 | 104%
Cc1ccc(NC(=O)CC(c2ccc(F)cc2)N2Cc3ccccc3C2=O)cc1C (stereo unspecified) | 74%
